Screening data as filed in PubChem BioAssay.
TROY signal inh: inhibitors of TROY-dependent NF-kB signaling; Q293 LMP1-TROYcd NF-kB luciferase reporter, 4 h; inhibition, % at 10 µM; 0.98% of 360,000 active; AID 1347056;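 active = compounds whose plate-normalised and pattern-corrected inhibition of the luciferase reporter signal at the single screening dose is 50% or more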
TWEAK Fn14 block: blocks TWEAK-Fn14 interaction in a reporter cell assay. AID 1159606. 2% of 360,000 active. TWEAK-stimulated Fn14 reporter cells, luciferase luminescence, 8 h. inhibition, % at 10 µM; in the data active = inhibition above about 50%
KKLEB cytotox: counter-screen for CF NF-kB inhibitors: cytotoxicity. KKLEB CF airway cells viability, ATPlite luminescence, overnight; active compounds read low; cells stimulated with P. aeruginosa culture filtrate. activity change (cytotoxicity), % at 5 µM. 0.36% of 360,000 active;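 active = corrected activity change at or below -50% at 5 µM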
Peg3 promoter: Peg3 promoter activity inhibition | HeLa PEG-Prom luciferase reporter, luminescence, overnight | inhibition, % at 20 µM | 1.7% of 360,000 active | AID 588405;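 active = inhibition of at least 50% at 20 µM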
CF NFkB inh: inhibitors of cystic fibrosis induced NF-kB | KKLEB NF-kB-GFP reporter, PAF-induced, GFP fluorescence overnight | inhibition, % at 5 µM | 0.86% of 360,000 active | AID 588850;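 active = at least 50% inhibition at 5 µM, scaled per plate between neutral and stimulator controls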;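 note: PAF is a Pseudomonas aeruginosa culture filtrate used as stimulus; plate controls were PAF-stimulated DMSO wells for no effect and unstimulated DMSO wells for full effect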
HIF-2a block: blocks HIF-2a reporter activity | 786-0 RCC cells HIF-2a reporter, luciferase luminescence, overnight | AID 624352 | 0.72% of 360,000 active | inhibition, % at 18.8 µM;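 active = inhibition of the luminescence signal of 40% or more relative to plate controls, in a single-dose primary screen at 18.75 µM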
Active calls of the source: *; i = inactive; . = no result shown. Hits are enriched below; roughly 4% of the tested compounds scored in any of these assays.

SMILES | TROY signal inh | TWEAK Fn14 block | KKLEB cytotox | Peg3 promoter | CF NFkB inh | HIF-2a block
C=CCOc1ccccc1CN(C(=O)CCl)c1ccc2c(c1)OCO2 | -2 | 26 | -85* | -18 | 92* | -14
CN(C)/C=N/C(=S)Nc1ccc(Cl)c(Cl)c1 | -23 | -3 | -4 | -164 | 5 | -180
CCOc1ccc2c(c1)-c1c(ssc1=S)C(C)(C)N2C(=O)c1ccco1 | 18 | 18 | -12 | 31 | 53* | 17
CCNS(=O)(=O)c1ccc(CCC(=O)Nc2cc(Cl)ccc2Oc2ccccc2)cc1 | 27 | 44 | -14 | 63* | 15 | 24
COC(=O)c1ccccc1NC(=O)c1ccc(-c2ccccc2F)o1 | -32 | -42 | -67* | -58 | 59* | -111
CN1CCN(C(=O)CCN2C(=O)/C(=C\c3ccccc3F)SC2=S)CC1 | -5 | 10 | -4 | 29 | 55* | 2
CCC(C)(C)NC(=O)C(c1ccc(C)cc1)N(Cc1cccs1)C(=O)c1ccc2c(c1)OCCO2 (centres undefined) | 55* | 88* | -1 | 11 | 10 | -11
COc1cccc(NC(=O)C2(C)CCCN2C(=O)C(C)C)c1 (centres undefined) | -6 | 9 | -5 | -1 | 11 | 1
CC(C)N(C(=O)CC1ON(C)C(=O)N1c1ccc(Cl)cc1)C(C)C (centres undefined) | 11 | 2 | 11 | 7 | 1 | 6
O=C(N/N=C(\c1ccccc1)c1ccccn1)c1ccccc1Cl | -26 | 1 | -11 | 54* | 15 | 11
CC(=O)Nc1ccc(NC(=O)c2ccc(N(Cc3ccccc3C)S(C)(=O)=O)cc2)cc1 | -13 | 86* | -3 | 11 | -18 | 27
COC(=O)c1ccccc1-c1c2ccc(=N)cc-2oc2cc(N)ccc12 | 17 | 53* | -22 | 18 | i | 6
COc1ccc(OCC(=O)N2CCN(c3nnc(-c4ccc(C)cc4)c4ccccc34)CC2)cc1 | 59* | -2 | -4 | 19 | 11 | 20
COc1ccc(C(=O)c2cc(C(C)=O)c(Nc3ccccc3)s2)cc1 | -40 | -9 | -5 | 18 | 5 | -31
CC(C)c1cccc(C(C)C)c1NC(=O)OC1CCCCC1 | 58* | -2 | -8 | 13 | 16 | 17
COc1ccc2cc3cc(C(=O)Nc4ccc5c(c4)OCCO5)oc3nc2c1 | 6 | -33 | -16 | -11 | 21 | -22
CC1=NNC(=O)/C1=C\c1cn(-c2ccccc2)nc1-c1ccccc1 | 90* | 106* | -42 | 104* | 94* | 95*
COc1ccc2cc(C(N)=O)c(=Nc3ccccc3)oc2c1 | 14 | 72* | 0 | -231 | 30 | -139
COc1ccccc1N(CC(=O)NCCc1ccccc1)C(=O)CCC(=O)Nc1nccs1 | 4 | 8 | 2 | 13 | 0 | 7
CN(C(=O)c1ccc(Cl)c([N+](=O)[O-])c1)C1(C)CCS(=O)(=O)C1 (centres undefined) | 6 | -5 | -15 | 2 | 24 | 16
COc1cc(S(N)(=O)=O)c(OC)cc1N | 10 | 6 | 8 | 12 | -31 | 12
Cc1[nH]c2ccccc2c1/C=N/Nc1nc2ccccc2[nH]1 | 57* | 95* | 17 | -123 | -83 | -206
O=C(/C=C/c1ccccc1)Nc1scc(-c2ccccc2)c1C(=O)O | 27 | 52* | -4 | -168 | 4 | -150
NC(=O)CC(NC(=O)Cc1cccc2ccccc12)c1ccc(NCCc2cccc(F)c2)c([N+](=O)[O-])c1 (centres undefined) | 3 | -19 | 4 | 26 | -5 | 9
O=C1c2ccccc2C(=O)c2c(NCCCN(CCO)CCO)cccc21 | -28 | -80 | -15 | 59* | -69 | -6
SMILES | TROY signal inh | TWEAK Fn14 block | KKLEB cytotox | Peg3 promoter | CF NFkB inh | HIF-2a block
Cc1ccc(C(=O)Nc2c(C)n(C)n(-c3ccccc3)c2=O)cc1 | 8 | 0 | 13 | 7 | -6 | 22
COc1ccc2oc(C)c(C(N)=O)c2c1 | 10 | 1 | 5 | 12 | 19 | 4
CCOc1cc(N2CCOCC2)c(OCC)cc1NC(=O)c1cc(-c2ccco2)nc2ccccc12 | 7 | 23 | -39 | 50 | 99* | -6
C[C@H](CCC(=O)OCc1cn(CC(=O)c2ccc(O)cc2)nn1)C1CC[C@H]2[C@@H]3CC[C@@H]4C[C@H](O)CC[C@]4(C)[C@H]3C[C@H](O)[C@]12C (some centres undefined) | 30 | 40 | 8 | -6 | 15 | -7
Cc1cc(C)c(S(=O)(=O)c2cc(F)ccc2C)c(Cl)n1 | -2 | -8 | 0 | -6 | -12 | 17
CN1CCN(c2ccc(NC(=O)c3ccc(-c4ccc(Br)cc4)o3)cc2)CC1 | -7 | -100 | -36 | 89* | -23 | -16
C=C1CCC[C@]2(C)C[C@H]3OC(=O)C(CNC(C)CCCC(C)C)[C@H]3CC12 (some centres undefined) | 20 | 12 | -3 | 104* | 7 | -7
O=C(C[n+]1cc(Br)cc2ccccc21)c1ccc(Br)cc1 | -3 | 4 | -15 | 29 | 5 | 25
CCOc1ccccc1CNC(=O)Cn1nc(C)c2c(C)n(-c3ccc(C)cc3)nc2c1=O | 27 | 58* | 0 | 22 | -1 | 8
COc1ccc2nnc(-c3ccc(C(F)(F)F)cc3)n2n1 | -12 | 61* | -16 | 25 | 2 | 21
COc1ccc2ccccc2c1/C=N/NC(=O)c1ccc(C)nc1 | 8 | 8 | -3 | -3 | -10 | -11
COc1ccccc1N1CCN(C2CCCN(Cc3ccccc3OCCO)C2)CC1 (centres undefined) | 11 | 25 | -9 | 12 | 18 | 20
OC(C1=CC(=Cc2ccncc2)c2ccccc21)c1ccncc1 (centres undefined) | 29 | 55* | -4 | -3 | -14 | 21
O=C(COc1ccccc1[N+](=O)[O-])Nc1ccc(NC(=O)c2cc3ccccc3o2)cc1 | 52* | 1 | -24 | 11 | 25 | 0
CN(C)c1ccc(NC2=C(Cl)C(=O)c3ccccc3C2=O)cc1 | 43 | 102* | -82* | 100* | 80* | 96*
CCCCNC(=O)c1sc(=S)n2c1[nH]c(=O)c1ccc(C(=O)NCCc3ccc(OC)c(OC)c3)cc12 | -10 | 0 | 4 | -1 | 26 | -15
COc1ccc(NC(=O)CN2C(=O)CSC(C)C2=O)cc1 (centres undefined) | -9 | 0 | 4 | 55* | 4 | 16
Cc1ccc2[nH]c3c(N4CCN(Cc5ccccc5)CC4)ncnc3c2c1 | 55* | 103* | -13 | 42 | -20 | 2
NC(COCc1ccccc1)c1csc(Nc2ccc(C(F)(F)F)cn2)n1 (centres undefined) | 13 | -8 | 7 | 102* | -5 | 9
CCc1nc(SCC(=O)Nc2cc(C)ccc2OC)c2c(C)c(C)sc2n1 | 4 | -23 | -1 | 12 | 19 | 22
CN(C)CCCN(C(=O)c1ccc(S(=O)(=O)N2CCCCCC2)cc1)c1nc2cc3c(cc2s1)OCO3 | 15 | -37 | -7 | -10 | 9 | -11
